# Screens (PubChem BioAssay)
# The sample as a whole holds a higher share of hits than the screen did.
# NPR2 activator – GC-B (human) receptor activation | HEK293-GC-B cells, CNP EC30, cGMP TR-FRET; 0% at EC30 CNP, 100% saturating CNP | AID 1920062 | P20594 | activation, % at 10 µM | 370,000 compounds, 0.11% hits;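 active means activation at 10 µM reaching about 35% in either raw or pattern-adjusted values, limit read from the data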
# HDAC3 inhib – human HDAC3 inhibition | O15379 | recombinant HDAC3, fluorogenic peptide/trypsin coupled, fluorescence | inhibition, % at 8.3 µM | 320,000 compounds, 0.15% hits; in the data active means inhibition above about 26%, passing the limit was not always enough; inconclusive means no clear call, values can overlap the other calls
# NPR1 activator – GC-A (human) enzyme activation; HEK293 GC-A cells, cGMP TR-FRET, EC30 ANP; 0% at EC30 ANP, 100% saturating ANP; AID 1671463; P16066; activation, % at 10 µM; 370,000 compounds, 0.14% hits; in the data active means activation above about 40%
# Target sequence (P16066 whole entry, looked up): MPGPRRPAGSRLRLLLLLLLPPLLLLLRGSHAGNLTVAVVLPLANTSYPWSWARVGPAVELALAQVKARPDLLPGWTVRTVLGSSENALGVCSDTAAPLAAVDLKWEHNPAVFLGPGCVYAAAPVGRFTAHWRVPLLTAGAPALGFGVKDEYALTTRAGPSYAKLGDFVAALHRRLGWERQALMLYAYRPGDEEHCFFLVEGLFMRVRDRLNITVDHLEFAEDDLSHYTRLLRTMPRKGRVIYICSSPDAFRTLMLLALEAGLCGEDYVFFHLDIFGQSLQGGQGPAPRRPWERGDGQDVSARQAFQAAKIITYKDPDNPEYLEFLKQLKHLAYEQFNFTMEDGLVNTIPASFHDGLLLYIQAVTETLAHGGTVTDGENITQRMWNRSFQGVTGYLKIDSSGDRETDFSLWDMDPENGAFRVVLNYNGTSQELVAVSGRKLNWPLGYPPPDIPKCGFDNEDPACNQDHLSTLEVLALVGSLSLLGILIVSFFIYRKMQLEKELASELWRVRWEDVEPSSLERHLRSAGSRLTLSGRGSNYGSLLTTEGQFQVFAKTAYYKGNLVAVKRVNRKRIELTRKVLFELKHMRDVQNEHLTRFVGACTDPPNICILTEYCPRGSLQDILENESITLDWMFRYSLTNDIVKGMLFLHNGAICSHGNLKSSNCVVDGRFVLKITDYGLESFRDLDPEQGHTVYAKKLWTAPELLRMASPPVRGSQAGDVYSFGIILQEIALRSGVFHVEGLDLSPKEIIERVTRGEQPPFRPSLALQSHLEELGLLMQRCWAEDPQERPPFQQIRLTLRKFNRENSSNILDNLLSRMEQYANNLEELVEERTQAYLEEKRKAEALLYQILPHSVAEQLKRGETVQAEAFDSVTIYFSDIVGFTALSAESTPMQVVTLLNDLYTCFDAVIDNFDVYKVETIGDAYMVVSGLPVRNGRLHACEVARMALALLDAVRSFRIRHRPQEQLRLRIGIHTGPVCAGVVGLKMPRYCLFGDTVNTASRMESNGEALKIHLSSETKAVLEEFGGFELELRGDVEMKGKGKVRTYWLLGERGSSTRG
# ALR H2O2 inh – human ALR oxidase inhibition via reduced H2O2. P55789. inhibition, % (no concentration beside the values). purified ALR, DTT oxidation, H2O2 HRP-luminol luminescence. 290,000 compounds, 3.8% hits. AID 485317;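 active means mean replicate inhibition above about 79%, with every replicate also reaching it, limit read from the data; inconclusive means only one of the two criteria met; inactive means mean below limit and not every replicate reaching it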
# * marks the source's active call; other numbers are inactive results; ? = inconclusive; · = no result given.
SMILES,NPR2 activator,HDAC3 inhib,NPR1 activator,ALR H2O2 inh
CC(C)Cn1c(=S)[nH]c2ccccc2c1=O,2,0,3,0
CCOn1c(=O)c(-c2cc3ccccc3o2)[n+]([O-])c2ccccc21,·,-1,·,93*
O=C(CN1CCc2ccccc21)NCc1ccc2c(c1)OCO2,-6,-2,-2,99*
COc1cc(/C=N/Nc2ccc(C(F)(F)F)cn2)ccc1O,-8,13,-8,99*
O=S1(=O)C[C@H](N2CC[C@@H](O)C2)[C@@H](COCc2ccccc2)N1,0,·,3,·
Cc1ccc(C2=NC3(CCCC3)N=C2SCC(=O)Nc2ccc3c(c2)OCCO3)cc1,-2,?,2,99*
CCOC(=O)C1=CCC(c2cccs2)N(S(=O)(=O)c2ccc(C)cc2)C1 (stereo not given),0,·,-4,·
COc1cc(C=NNc2ccc(S(=O)(=O)Nc3ccccc3C(=O)O)cc2[N+](=O)[O-])ccc1O,-1,12,-4,99*
Cc1cc(NC(=O)CSc2nc(CCC3CCCC3)nc3ccccc23)no1,-2,7,0,97*
COc1cccc(/C=N/NC(=O)NC2CCCCC2)c1O,5,2,-1,90*
CCCNC(=O)CS(=O)(=O)Cc1nc(-c2ccccc2C)oc1C,4,3,-4,-20
COc1ccc(N2CCN(C(=O)CCNS(=O)(=O)c3cccs3)CC2)cc1,2,0,7,94*
CC(C)C(=O)Nc1cccc(-c2nc3ccccc3c(=O)o2)c1,-7,-1,11,6
CC(=O)O[C@@H]1CCC[C@@]2(C(=O)Nc3ccccc32)[C@H]1NC(=O)C(C)C,2,·,1,·
CCCCCCCCN1C(=O)[C@H](CC(=O)N2CCCC2)C[C@@]2(C(=O)OC)CCCCC=C12,5,·,-1,·
CCOC(=O)c1ccc(N2C(=O)CC(Nc3ccc(O)cc3)C2=O)cc1 (stereo not given),-6,-5,-2,97*
COCCNC(=O)CSc1nnc(NC(=O)C2CC(=O)N(c3ccccc3OC)C2)s1 (stereo not given),6,-2,1,5
COc1cc(/C=N/Nc2ncc(C(F)(F)F)cc2Cl)cc(OC)c1O,-1,9,-3,99*
CCN(CC)c1ccc(C(=O)N/N=C(\C)c2ccc(O)cc2)cc1,2,-2,-3,94*
COc1ccc(N2C(=O)C3C(c4ccc(C(=O)O)cc4)NC(Cc4ccccc4)(C(=O)O)C3C2=O)c([N+](=O)[O-])c1 (stereo not given),-2,8,2,23
Cc1ccc2cc3c(N)c(C(=O)Nc4c(C)[nH]c(=O)[nH]c4=O)sc3nc2c1,-1,-10,4,96*
COc1ccccc1N=c1scc(-c2ccc3c(c2)NC(=O)CO3)n1CC1CCCO1 (stereo not given),1,-5,6,99*
Cc1ccc2c(c1)c1c3n2CCN(CCC#N)C3CCC1 (stereo not given),-4,·,-6,·
Cc1ccc(/C=N/NC(=O)NC2CCCCC2)o1,-6,-7,3,-2
O=C(NCCC(=O)N1CCN(S(=O)(=O)c2ccccc2Cl)CC1)Nc1ccccc1,-2,7,3,0
SMILES,NPR2 activator,HDAC3 inhib,NPR1 activator,ALR H2O2 inh
CCC(c1nnnn1Cc1ccc2c(c1)OCO2)N1CCN(c2ccccc2)CC1 (stereo not given),2,-3,0,90*
CCOc1cc(S(=O)(=O)Nc2cc(C)cc(C)c2)ccc1Cl,47*,-2,-3,-25
O=C(CNc1nnnn1-c1ccccc1)N1CCCC1,-2,·,1,·
CCCC(c1nnnn1CC1CCCO1)N1CCN(c2ccccc2)CC1 (stereo not given),-3,-5,2,98*
N#C/C(=C\c1ccncc1)C(=O)Nc1ccc(C(=O)O)cc1,3,0,4,95*
O=c1cc(-c2ccc(O)cc2)oc2c(C3O[C@H](CO)[C@@H](O)[C@H](O)[C@H]3O)c(O)cc(O)c12 (stereo not given in full),-1,4,1,15
Nc1nc(SCc2ccc(Cl)cc2Cl)nc2nc3c(cc12)CCCC3,10,-3,0,90*
CC(C)C1C(=O)N(Cc2cn(CC3CCCCC3)nn2)CCS(=O)(=O)N1Cc1ccc(-c2ccc(Cl)cc2)cc1 (stereo not given),0,·,2,·
C[n+]1cn(Cc2cc(Cl)ccc2OC(F)F)c2ccccc21,4,3,0,-52
Cc1nnc(Nc2ccc(O)cc2)[nH]c1=O,1,0,2,99*
COc1cccc(N=C2CC(C)(C)CC(=O)/C2=C(/O)c2ccccc2)c1,1,11,-5,-10
CCCCSc1nc(O)c(C2OC(=O)c3c2ccc(OC)c3OC)c(=O)n1C (stereo not given),-2,4,0,?
CCOc1ccc(NC(=O)N(CCCN2CCOCC2)Cc2cccnc2)cc1,-3,3,15,-6
CCS(=O)(=O)c1ccc2oc(Nc3ccc(OC)cc3)nc2c1,2,-2,1,23
CC(=O)Nc1ccc(S(=O)(=O)NNC(=O)c2cccc(Cl)c2)cc1,3,0,-1,99*
COC(=O)CCN(C)CCC(=O)OC,·,2,·,96*
O=C(Nc1nc(-c2ccccc2)cs1)c1ccccc1NS(=O)(=O)c1ccc(F)cc1,-3,-2,12,96*
Cc1ccc(-c2nc(CS(=O)(=O)CC(=O)NCc3cccc(F)c3)c(C)o2)cc1,-1,-4,-3,-3
COc1ccc(/C=N/NC(=O)c2cc3c(OC)ccc(OC)c3[nH]2)cc1O,-4,2,-15,66
COc1ccc(NC2CCCN(C(=O)c3csc(C(C)C)n3)C2)cc1 (stereo not given),4,6,4,99*
CC(C)CC(NC(=O)c1ccccc1NC(=O)c1ccccc1)C(=O)O (stereo not given),-1,2,-3,4
COC(=O)c1cccc(C(=O)N2CCCC(Nc3ccc(C)c(C)c3)C2)c1 (stereo not given),-3,-5,0,98*
COc1ccccc1OCC(=O)NNC(=S)NC(=O)c1ccco1,1,4,-1,89*
CC(C)CC[n+]1ccccc1/C=C/c1ccc(N(C)C)cc1,-16,8,-16,99*
O=C(N/N=C/c1ccc(O)cc1)c1cncc(Br)c1,0,·,-3,100*
SMILES,NPR2 activator,HDAC3 inhib,NPR1 activator,ALR H2O2 inh
Cc1onc(-c2ccccc2)c1C(=O)Nc1ccc(S(=O)(=O)NC(C)(C)C)cc1,-2,1,-4,-4
Cc1ccc2occ(/C=N/NC(=O)c3ccccc3O)c(=O)c2c1,4,-4,1,8
CN(C)CCNC(=O)CCn1nc(-c2ccc(Cl)cc2)ccc1=O,-1,3,-6,·
COC(=O)c1ccc2nc(-c3ccc(C)cc3)c(Cc3ccccc3)n2c1,39*,·,27,·
O=C(C1=C(O)C(=O)N(c2ccccc2)C1c1ccc([N+](=O)[O-])cc1)c1cccs1 (stereo not given),4,9,-1,89*
OCC1OC(c2ccccc2)OC2COC(c3ccccc3)OC12 (stereo not given),2,·,3,·
CC12CCC(=O)N1C(C(=O)OCC(=O)Nc1ccc(C(F)(F)F)cc1)CS2 (stereo not given),1,9,0,54
CCN(CC)S(=O)(=O)c1cccc(-c2n[nH]c(=S)n2/N=C/c2ccc(OC(F)F)cc2)c1,-15,4,2,98*
